# Compounds with a hit are over-represented: about 2.8% of the library has one in this group of screens.
# HTRA1 inhibitor = HTRA1 serine protease inhibitors, primary screen, biochemical, fluorescence polarization, HTS. recombinant HTRA1, FP-rhodamine activity-based probe. inhibition, % at 5.96 µM. Q92743. 340,000 tested, 0.5% active; in the data active = inhibition above about 36%;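 also: 0% = enzyme with DMSO and 100% = wells lacking enzyme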
# Target sequence (Q92743 whole entry, looked up): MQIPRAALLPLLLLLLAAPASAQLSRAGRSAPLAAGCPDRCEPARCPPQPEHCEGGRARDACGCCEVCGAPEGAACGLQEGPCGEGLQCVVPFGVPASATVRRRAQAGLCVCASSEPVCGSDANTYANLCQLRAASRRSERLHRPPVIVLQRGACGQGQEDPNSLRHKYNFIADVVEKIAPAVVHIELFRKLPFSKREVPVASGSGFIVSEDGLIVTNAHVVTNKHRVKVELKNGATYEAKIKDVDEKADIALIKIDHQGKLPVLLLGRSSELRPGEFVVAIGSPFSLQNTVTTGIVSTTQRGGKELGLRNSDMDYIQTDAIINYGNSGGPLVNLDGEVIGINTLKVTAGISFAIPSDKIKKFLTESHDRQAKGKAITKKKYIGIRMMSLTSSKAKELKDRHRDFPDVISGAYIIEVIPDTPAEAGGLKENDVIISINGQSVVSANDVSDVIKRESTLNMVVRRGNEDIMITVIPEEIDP
# PAFAH1B2 inh = PAFAH1B2 enzyme inhibitors, primary screen, biochemical, fluorescence polarization, human | Platelet-activating factor acetylhydrolase IB subunit alpha2 (Homo sapiens), P68402 | recombinant PAFAH1B2, FP-rhodamine activity probe | inhibition, % at 3.39 µM | 340,000 tested, 1.2% active | AID 492953, 2010;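 active = inhibition above the mean of all tested compounds plus 3 SD, cut at about 24% in these data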;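 also: 0% = enzyme with DMSO and 100% = wells lacking PAFAH1B2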
# Target sequence (P68402 whole entry, looked up): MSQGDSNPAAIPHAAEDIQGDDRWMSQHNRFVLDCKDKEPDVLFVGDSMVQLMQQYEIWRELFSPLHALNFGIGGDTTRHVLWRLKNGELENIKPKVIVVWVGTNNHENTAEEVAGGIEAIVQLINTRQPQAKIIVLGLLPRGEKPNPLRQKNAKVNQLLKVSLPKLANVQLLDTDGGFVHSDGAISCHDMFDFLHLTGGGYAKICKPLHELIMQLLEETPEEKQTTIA
# DAGLB inh = DAGLB lipase inhibitors, primary screen, biochemical, fluorescence, HTS. Diacylglycerol lipase-beta (Homo sapiens), Q8NCG7. HEK293T DAGLB membrane lysate, EnzChek fluorogenic substrate. inhibition, % at 5.17 µM. 340,000 tested, 0.059% active; in the data active = inhibition above about 34%;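 also: 0% = enzyme with vehicle and 100% = wells lacking enzyme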
# PAFAH1B3 inh = PAFAH1B3 enzyme inhibitors, primary screen, biochemical, fluorescence polarization, human | 340,000 tested, 0.28% active | inhibition, % at 3.39 µM | AID 492972, 2010 | recombinant PAFAH1B3, FP-rhodamine probe;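 active = inhibition above the screen-wide average of all tested compounds plus 3 SD, cut at about 25% in these data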;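 also: 0% = enzyme with DMSO only and 100% = wells lacking PAFAH1B3 protein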
# pPAFAH inh = pPAFAH enzyme inhibitors, primary screen, biochemical, fluorescence polarization, human. 330,000 tested, 1.5% active. Platelet-activating factor acetylhydrolase (Homo sapiens), Q13093. recombinant pPAFAH, FP-rhodamine probe fluorescence polarization. inhibition, % at 3.39 µM. AID 463082, 2010;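 active = inhibition above the mean inhibition across the screen plus 3 SD, cut at about 25% in these data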;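 also: inhibitors block binding of the rhodamine activity-based probe so polarization drops; 0% = enzyme with DMSO and 100% = wells lacking pPAFAH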
# PAFAH2 inh = PAFAH2 enzyme inhibitors, primary screen, biochemical, fluorescence polarization, human | Platelet-activating factor acetylhydrolase 2, cytoplasmic (Homo sapiens), Q99487 | recombinant PAFAH2, FP-rhodamine activity probe | inhibition, % at 3.39 µM | 340,000 tested, 0.99% active;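 active = inhibition above the mean over all tested compounds plus 3 SD, cut at about 30% in these data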;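 also: inhibitors block probe labeling of enzyme so polarization drops; 0% = enzyme with DMSO and 100% = wells lacking PAFAH2 protein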
# pPAFAH FP conf = pPAFAH (PLA2G7) enzyme inhibitors, confirmation, biochemical, fluorescence polarization, human; shares compounds with pPAFAH inh; AID 463230, 2010; recombinant pPAFAH, FP-Rh probe fluorescence polarization; 2,300 tested, 72% active; inhibition, % at 3.39 µM;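 active = mean inhibition of the triplicate above the hit cutoff set for the earlier primary screen, cut at about 25% in these data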;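 also: 0% = enzyme with DMSO and 100% = wells lacking pPAFAH enzyme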
# Numbers without * were called inactive; x = no result given; ! = not active in a repeat.
SMILES,HTRA1 inhibitor,PAFAH1B2 inh,DAGLB inh,PAFAH1B3 inh,pPAFAH inh,PAFAH2 inh,pPAFAH FP conf
CCOc1ccc(NS(=O)(=O)c2ccc(C(=O)NCC(c3ccc(OC)cc3)N3CCCC3)cc2)cc1 (stereo not drawn),-1.1,1.9,2.6,3.1,49.0*,8.1,41.3*
O=C(O)COc1ccc(/C=C2/SC(=S)N(Cc3ccccc3)C2=O)cc1,-46.2,4.3,6.0,8.5,53.9*,12.1,19.3
Cc1ccc(N2CC(=O)N(NC(=O)c3sc4nc(C)cc(C)c4c3N)CC2=O)cc1,-3.0,-1.1,3.0,-0.3,4.5,5.5,x
CCC1CCCCN1C(=S)NC(=O)c1cccc([N+](=O)[O-])c1 (stereo not drawn),4.8,6.7,-2.3,1.9,5.6,10.2,x
COc1cccc(/C=N/Nc2ccc([N+](=O)[O-])cn2)c1O,3.6,1.8,5.7,-2.7,47.6*,5.2,12.1
Cc1cc(C)c(S(=O)(=O)N(C)CC(=O)N2CCCCC2)c(C)c1,4.2,-0.3,-3.3,0.1,51.6*,7.0,0.0
CC(C)(C)c1ccc(CSc2ccc(S(=O)(=O)N3CCOCC3)cn2)cc1,-15.7,-4.6,-6.0,8.7,0.4,-4.9,x
CC(=O)Nc1cccc(NC(=O)CCN2C(=O)c3ccccc3S2(=O)=O)c1,1.1,-1.2,0.9,3.3,53.1*,4.0,3.4
CC(C)Cn1c(=O)c(C(=O)NCc2ccccn2)c(O)c2ccccc21,-6.0,-3.2,-17.0,8.5,55.7*,-4.2,3.5
C[C@H](CO)N1C[C@H](C)[C@@H](CN(C)C(=O)Nc2ccc(C(F)(F)F)cc2)Oc2ccc(NS(=O)(=O)c3ccc(F)cc3)cc2C1=O,-23.8,10.8,-2.5,9.4,60.7*,8.9,59.0*
CN(C)C1(CNC(=O)c2cccc(S(=O)(=O)Nc3ccc(Br)cc3)c2)CCCCC1,0.5,3.8,-2.7,-2.0,42.8*,-2.8,42.1*
O=C(O)C1Nc2c(C(=O)N3CCOCC3)cccc2C2C=CCC12 (stereo not drawn),6.5,6.5,0.2,1.2,19.8,22.7,x
CCCCOC(=O)c1ccc(OC(=O)N2CCOCC2)cc1,-1.4,3.6,-1.5,6.8,93.5*,36.2*,97.1*
COc1ccc2nc(NC(=O)CSc3nnc(C)n3N)sc2c1,6.0,5.8,1.6,-1.6,37.9*,0.1,7.3
CCn1c2ccccc2c2cc(NC(=O)COC(=O)c3ccc(NC(=O)CC#N)cc3)ccc21,-8.3,5.4,7.3,-3.3,34.5*,-12.3,18.4
CN1CCN(CCCNC(=O)Nc2ccc([N+](=O)[O-])cc2)CC1,3.0,1.2,0.9,3.8,2.7,-5.2,x
CCOC(=O)C1=C(C)N=c2s/c(=C\c3ccc(C(=O)O)cc3)c(=O)n2C1c1ccc(OC)cc1OC (stereo not drawn),-4.7,3.0,-0.8,6.2,1.1,4.3,x
OCCOCCNc1ncnc2c1c(-c1ccccc1)cn2-c1ccccc1,-3.4,2.6,-1.4,5.7,34.6*,0.6,22.3
Cc1ccccc1N/N=C/c1sc(=O)n(Cc2cccc(C(=O)O)c2)c1Cl,7.1,9.2,8.8,10.1,34.8*,9.9,25.2*
Cc1ccc(S(=O)(=O)Nc2cc(Cl)ccc2-n2cncn2)cc1,-1.4,3.2,6.5,3.8,6.0,-0.7,x
O=C(OCC(=O)c1ccc(Cl)s1)c1ccccn1,-0.4,-2.4,0.1,3.0,5.6,-0.4,x
CCOC(=O)C1=C(C)N(C[C@@H]2CC[C@@H](Cc3ccc(-c4ccccc4)cc3)O2)C(=O)NC1c1ccc(SCc2ccco2)c([N+](=O)[O-])c1 (stereo partly drawn),-42.9,1.0,10.1,0.0,56.1*,4.6,24.9*
C/C(=N/NC(=O)CSc1nc2ccccc2s1)c1ccncc1,-9.1,4.5,-0.1,4.5,0.1,4.7,x
O=C(c1ccccc1)c1ccc(OC(=O)N2CCOCC2)cc1,3.0,5.0,0.8,4.5,52.3*,35.0*,53.3*
COc1ccc(F)cc1C(=O)C1CCCN(C(=O)c2ocnc2C)C1 (stereo not drawn),-2.7,-1.5,1.8,2.7,-3.2,-4.9,x
SMILES,HTRA1 inhibitor,PAFAH1B2 inh,DAGLB inh,PAFAH1B3 inh,pPAFAH inh,PAFAH2 inh,pPAFAH FP conf
N#CCCN(NC1=NS(=O)(=O)c2ccccc21)C(=O)c1ccccc1Br,13.5,5.8,1.6,2.8,49.5*,-3.0,3.0
CC(OC(=O)c1ccccn1)C(=O)Nc1ccc2c(c1)OCCO2 (stereo not drawn),8.8,-0.3,-1.0,1.5,47.8*,-4.2,3.6
Cc1cc(-c2ccccc2)n(-c2ccc(C(=O)N3CCN(c4ncccn4)CC3)cc2)n1,-8.5,-2.3,-2.9,7.7,36.0*,-3.2,22.3
COc1ccc(Cl)cc1NC(=O)CN1CCC(NC(=O)C2CC2)CC1,-2.7,1.6,0.0,-2.0,-1.9,-1.3,x
CN(C)/C=C1\Oc2ccc3ccccc3c2C1=O,-1.6,3.4,0.9,1.2,1.3,-0.4,x
O=C(NCc1ccc(Cl)cc1)C1CCN(S(=O)(=O)N2CCOCC2)CC1,-4.1,9.6,0.8,4.9,2.6,2.3,x
Cc1ccc(NS(=O)(=O)c2cc(NC(=O)C(C)Oc3ccccc3)ccc2C)c(C)c1 (stereo not drawn),-52.7,3.0,0.2,3.7,-1.1,-8.1,x
COC(=O)C1=C(N)OC2=C(C(=O)CC(C)(C)C2)C1c1cc2c(cc1Cl)OCO2 (stereo not drawn),-6.2,6.3,-0.6,15.8,-0.9,8.9,x
CCOC(=O)C1CCN(c2nc(C)cc(C)c2C#N)CC1,-0.4,1.5,-7.1,9.5,2.5,-2.1,x
CN(CC(=O)Nc1ccc(C(N)=O)cc1)CC(=O)Nc1ccccc1Br,-7.8,-1.6,-0.9,7.4,58.8*,-8.0,3.6
CCOc1ccc(Br)cc1S(=O)(=O)Nc1cccc(S(=O)(=O)N2CCOCC2)c1,-4.3,-0.4,2.2,3.3,x,0.5,x
O=c1c(O)c(-c2ccc(O)c(O)c2)oc2cc(O)cc(O)c12,21.4,28.6*,5.8,52.7*,52.8*,1.4,81.9*
O=C(Nc1cccc(S(=O)(=O)Nc2ccc(Cl)cc2)c1)c1ccc(Cl)nc1,-62.5,-0.6,2.9,-14.7,40.5*,-16.5,34.4*
O=C(COC(=O)/C=C/c1ccc(Cl)cc1Cl)NCCC1=CCCCC1,2.1,0.8,-2.7,3.0,4.8,-3.6,x

# Screening results deposited in PubChem by The Scripps Research Institute Molecular Screening Center.
